The target in experiment [1] is human Dopamine Transporter (DAT), SLC6A3 (gene 6531) (UniProt Q01959). Nature of the experiment: NVS_TR_hDAT: NovaScreen (NVS) Transporter Assay for human Dopamine Transporter (DAT) (AID 2283374).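 Note: activity means loss of bound radioligand signal relative to DMSO.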 In a few lines:
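Cell-free radioligand binding to extracted human DAT protein, read 1 h after dosing by filter-based scintillation counting. Loss of specific binding scored against DMSO baseline; primary screen in duplicate at 25 uM, actives then run in concentration series.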

The target of experiment [2] is mouse Estrogen Receptor alpha (Era), Esr1 (gene 13982) (UniProt P19785). The experiment in a line: NVS_NR_mERa: NovaScreen (NVS) Nuclear Receptor Binding Assay for mouse Estrogen Receptor alpha (Era) (AID 2283378).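 Note: hit means loss of bound radioligand signal relative to DMSO.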 In a few lines:
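Cell-free radioligand binding with extracted mouse Era protein; competitive displacement of radiolabelled ligand, read by filter-based scintillation counting 18 hours after dosing. Loss of signal versus DMSO baseline taken as binding; single screening concentration 25 uM, actives followed in concentration series.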

The target in experiment [3] is Agonist Androgen Response Element (ARE), AR (gene 367) (UniProt P10275). The experiment in a line: OT_AR_ARELUC_AG_1440: Odyssey Thera (OT) 24-hour CHO-K1 Luciferase Assay for Agonist Androgen Response Element (ARE) (AID 2283379). The procedure, abridged: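 Seed CHO-K1 cells; dose compounds for 24 h; add D-luciferin plus ATP in PBS; read luminescence. Signal increase relative to vehicle defines agonist activity, with at least 3 replicate wells per sample.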
Agonist Androgen Response Element (ARE), AR (gene 367), sequence (P10275 whole entry, looked up): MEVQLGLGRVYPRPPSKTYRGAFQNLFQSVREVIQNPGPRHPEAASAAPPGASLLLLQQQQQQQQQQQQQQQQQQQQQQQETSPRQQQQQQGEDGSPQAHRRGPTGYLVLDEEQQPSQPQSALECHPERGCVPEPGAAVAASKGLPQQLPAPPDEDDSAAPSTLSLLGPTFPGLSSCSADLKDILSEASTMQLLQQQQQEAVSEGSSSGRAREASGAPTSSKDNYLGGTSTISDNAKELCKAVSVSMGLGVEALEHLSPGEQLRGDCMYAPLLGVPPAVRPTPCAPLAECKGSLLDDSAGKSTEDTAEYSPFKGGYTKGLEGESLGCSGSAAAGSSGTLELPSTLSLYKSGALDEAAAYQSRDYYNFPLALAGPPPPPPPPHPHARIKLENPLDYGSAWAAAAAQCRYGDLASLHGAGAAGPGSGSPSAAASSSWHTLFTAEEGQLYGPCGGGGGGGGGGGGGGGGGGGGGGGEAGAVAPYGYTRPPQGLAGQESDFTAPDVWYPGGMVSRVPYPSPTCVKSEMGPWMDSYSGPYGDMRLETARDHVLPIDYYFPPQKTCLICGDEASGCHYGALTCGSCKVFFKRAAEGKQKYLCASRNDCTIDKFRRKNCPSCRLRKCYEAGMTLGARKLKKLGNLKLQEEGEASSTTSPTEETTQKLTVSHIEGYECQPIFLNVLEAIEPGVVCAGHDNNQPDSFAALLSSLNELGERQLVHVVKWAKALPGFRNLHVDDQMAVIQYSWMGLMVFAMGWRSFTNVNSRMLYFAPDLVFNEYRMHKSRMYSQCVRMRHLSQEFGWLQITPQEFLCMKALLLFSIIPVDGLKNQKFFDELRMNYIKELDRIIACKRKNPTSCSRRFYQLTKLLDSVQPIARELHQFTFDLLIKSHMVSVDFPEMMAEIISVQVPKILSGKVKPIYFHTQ

Experiment [4] addresses Estrogen receptor beta (Homo sapiens) (UniProt Q92731). Nature of the experiment: OT_ER_ERbERb_1440: Odyssey Thera (OT) 24-hour HEK293T Protein-Complementation Assay for Estrogen Receptor-beta/-beta Homodimer (AID 2283380).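 Note: fluorescence gain from ER beta LBD homodimer complementation read by laser scanning cytometry; scored as signal increase over DMSO baseline for both agonists and antagonists.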 The procedure, abridged:
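HEK293T cells stably expressing human ER-beta LBD (aa 310-547) PCA homodimer pair, dosed 24 h; formaldehyde-fixed, Draq5-stained. Readout: increase in nuclear (agonist) or nuclear plus cytoplasmic (antagonist) fluorescence intensity versus DMSO, gain-of-signal fitting.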

For experiment [5], the target named is Estrogen receptor (Homo sapiens) (UniProt P03372). Nature of the experiment: OT_ERa_GFPERaERE_0480: Odyssey Thera (OT) 8-hour HeLa Transcription Induction Assay for Estrogen Receptor (AID 2283381; active = hit-call score of the fitted dose curve at least 0.9, where 1 is the maximum; inactive = score below 0.9). The procedure, abridged: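 HeLa cells expressing GFP reporter under estrogen response element, imaged 8 h after dosing. GFP induction quantified by high-content fluorescence microscopy image analysis; gain of signal fitted versus DMSO.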
Estrogen receptor (Homo sapiens), sequence (P03372 whole entry, looked up): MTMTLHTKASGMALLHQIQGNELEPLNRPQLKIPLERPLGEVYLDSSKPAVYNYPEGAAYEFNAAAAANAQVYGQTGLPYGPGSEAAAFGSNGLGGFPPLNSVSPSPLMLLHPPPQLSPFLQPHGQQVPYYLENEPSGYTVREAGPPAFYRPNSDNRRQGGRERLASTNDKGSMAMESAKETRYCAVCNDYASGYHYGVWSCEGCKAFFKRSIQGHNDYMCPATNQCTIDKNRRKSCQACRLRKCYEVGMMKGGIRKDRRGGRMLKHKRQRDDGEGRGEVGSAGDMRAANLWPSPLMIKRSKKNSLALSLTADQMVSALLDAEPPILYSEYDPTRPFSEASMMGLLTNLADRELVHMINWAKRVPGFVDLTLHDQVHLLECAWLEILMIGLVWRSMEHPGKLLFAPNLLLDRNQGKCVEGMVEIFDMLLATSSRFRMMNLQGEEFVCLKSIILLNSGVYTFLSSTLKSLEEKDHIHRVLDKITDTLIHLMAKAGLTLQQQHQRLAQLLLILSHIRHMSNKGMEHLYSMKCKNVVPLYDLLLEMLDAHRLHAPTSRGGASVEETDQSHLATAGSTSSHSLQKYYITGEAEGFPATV

The target is the same in experiment [6]. Nature of the experiment: OT_ERa_GFPERaERE_0120: Odyssey Thera (OT) 2-hour HeLa Transcription Induction Assay for Estrogen Receptor (AID 2283382). In a few lines:
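HeLa cells were dosed for 2 h, then GFP reporter induction was quantified by fluorescence microscopy with high-content image analysis. Gain of signal fitted against DMSO baseline.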

In experiment [7] the target is Bile acid receptor (Homo sapiens) (UniProt Q96RI1). The experiment in a line: OT_FXR_FXRSRC1_0480: Odyssey Thera (OT) 8-hour HEK293T Protein-Complementation Assay for Farnesoid X receptor/SRC-1 Co-activator (AID 2283383). In a few lines:
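HEK293T protein-fragment complementation assay: FXR and SRC-1 coactivator are fused to reporter fragments, and their interaction restores a fluorescent reporter. Readout was taken 8 h after dosing, with gain of signal fit relative to DMSO.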

For experiment [8] the target is unchanged. The experiment in a line: OT_FXR_FXRSRC1_1440: Odyssey Thera (OT) 24-hour HEK293T Protein-Complementation Assay for Farnesoid X receptor/SRC-1 Co-activator (AID 2283384). The procedure, abridged:
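HEK293T cells, 24 h after chemical dosing. FXR–SRC-1 coactivator interaction read as fluorescence from protein-fragment complementation of a split reporter. Gain of signal fitted against DMSO baseline.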

Experiment [9] relates to guinea pig Dopamine Transporter (DAT), gene 100714898. Nature of the experiment: NVS_TR_gDAT: NovaScreen (NVS) Transporter Assay for guinea pig Dopamine Transporter (DAT) (AID 2283369).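 Note: active compounds lower bound radioligand signal relative to DMSO.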 In a few lines: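 Guinea pig striatal membranes; radioligand displacement measured by filter-based scintillation counting 2 h after dosing. Initial duplicate screen at 25 uM, then concentration-response up to 50 uM for hits; loss of signal versus DMSO baseline.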

Experiment [10] deals with rat Serotonin Transporter (SERT), Slc6a4 (gene 25553) (UniProt P31652). The experiment in a line: NVS_TR_rSERT: NovaScreen (NVS) Transporter Assay for rat Serotonin Transporter (SERT) (AID 2283375). The procedure, abridged: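 Rat forebrain membranes were incubated with test chemical for 1 hour; radioligand binding to SERT was measured by filter-based scintillation counting. Primary screen ran in duplicate at 25 uM, with actives followed up in concentration series; DMSO served as negative control.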
rat Serotonin Transporter (SERT), Slc6a4 (gene 25553), sequence (P31652 whole entry, looked up): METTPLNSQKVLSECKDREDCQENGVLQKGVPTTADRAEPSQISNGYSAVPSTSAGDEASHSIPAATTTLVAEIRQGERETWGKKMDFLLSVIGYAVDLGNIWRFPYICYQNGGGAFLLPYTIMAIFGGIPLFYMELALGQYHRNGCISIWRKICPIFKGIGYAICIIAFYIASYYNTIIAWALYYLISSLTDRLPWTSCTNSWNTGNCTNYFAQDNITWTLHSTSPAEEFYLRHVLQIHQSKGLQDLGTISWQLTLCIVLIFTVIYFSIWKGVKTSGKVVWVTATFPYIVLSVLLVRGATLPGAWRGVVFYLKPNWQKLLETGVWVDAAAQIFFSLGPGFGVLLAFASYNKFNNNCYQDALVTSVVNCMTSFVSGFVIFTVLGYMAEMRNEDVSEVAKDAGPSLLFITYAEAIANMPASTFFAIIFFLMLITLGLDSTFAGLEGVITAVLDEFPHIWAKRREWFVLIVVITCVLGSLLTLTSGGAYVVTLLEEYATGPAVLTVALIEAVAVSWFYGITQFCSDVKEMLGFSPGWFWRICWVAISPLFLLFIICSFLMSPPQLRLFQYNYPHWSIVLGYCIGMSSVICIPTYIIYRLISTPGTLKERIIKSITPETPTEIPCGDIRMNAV

Experiment [11] deals with human Norepinephrine Transporter (NET), SLC6A2 (gene 6530) (UniProt P23975). Nature of the experiment: NVS_TR_hNET: NovaScreen (NVS) Transporter Assay for human Norepinephrine Transporter (NET) (AID 2283377).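 Note: cell-free membrane protein extracted from CHO cells expressing human NET.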 In a few lines: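 Radioligand binding to human NET in cell-free CHO-derived protein preparations, read by filter-based scintillation counting 1 hour after dosing. Loss of signal versus DMSO baseline indicated displacement; primary screening in duplicate at 25 uM, actives then titrated.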
human Norepinephrine Transporter (NET), SLC6A2 (gene 6530), sequence (P23975 whole entry, looked up): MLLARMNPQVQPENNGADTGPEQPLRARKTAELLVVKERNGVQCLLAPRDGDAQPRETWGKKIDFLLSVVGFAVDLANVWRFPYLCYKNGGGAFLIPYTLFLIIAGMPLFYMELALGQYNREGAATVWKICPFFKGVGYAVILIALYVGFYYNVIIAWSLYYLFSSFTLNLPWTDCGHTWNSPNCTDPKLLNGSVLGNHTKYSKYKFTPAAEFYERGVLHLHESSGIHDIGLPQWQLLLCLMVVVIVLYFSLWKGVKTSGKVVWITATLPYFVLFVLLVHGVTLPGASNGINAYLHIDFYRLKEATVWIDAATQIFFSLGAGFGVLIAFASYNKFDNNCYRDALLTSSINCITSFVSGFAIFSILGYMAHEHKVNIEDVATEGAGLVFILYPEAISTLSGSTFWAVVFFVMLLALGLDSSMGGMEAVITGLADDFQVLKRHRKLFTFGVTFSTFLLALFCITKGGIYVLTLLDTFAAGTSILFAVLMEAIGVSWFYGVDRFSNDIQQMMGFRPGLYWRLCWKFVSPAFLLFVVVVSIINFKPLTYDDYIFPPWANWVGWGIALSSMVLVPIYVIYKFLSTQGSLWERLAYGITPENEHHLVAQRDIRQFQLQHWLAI

The target of experiment [12] is Peroxisome proliferator-activated receptor gamma (Homo sapiens) (UniProt P37231). The experiment in a line: NVS_NR_hPPARg: NovaScreen (NVS) Nuclear Receptor Binding Assay for human Peroxisome Proliferator-activated Receptor gamma (PPARg) (AID 2283370). The procedure, abridged: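 Cell-free binding to extracted PPARg protein, read by fluorescence polarization 2 h after dosing; loss of signal relative to DMSO baseline marks displacement. Primary screen in duplicate at 25 uM, actives retested in concentration series.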

Drawing on PubChem BioAssay (EPA / NIEHS), this text covers AC50 and outcome for 23 compounds.

Results filed as inconclusive are left out. The source holds several records for some structures; these can differ, active in one and inactive in another. Active and inactive are the calls of the source. Rule for the calls, unless noted: active = hit-call score of the fitted dose curve at least 0.9, where 1 is the maximum; inconclusive = response in the unintended direction; inactive = score below 0.9.

What is called AC50 is the midpoint of the concentration-response curve, whichever way the signal moves.

Bile acid receptor (Homo sapiens), sequence (Q96RI1 whole entry, looked up, the tested form may be a part): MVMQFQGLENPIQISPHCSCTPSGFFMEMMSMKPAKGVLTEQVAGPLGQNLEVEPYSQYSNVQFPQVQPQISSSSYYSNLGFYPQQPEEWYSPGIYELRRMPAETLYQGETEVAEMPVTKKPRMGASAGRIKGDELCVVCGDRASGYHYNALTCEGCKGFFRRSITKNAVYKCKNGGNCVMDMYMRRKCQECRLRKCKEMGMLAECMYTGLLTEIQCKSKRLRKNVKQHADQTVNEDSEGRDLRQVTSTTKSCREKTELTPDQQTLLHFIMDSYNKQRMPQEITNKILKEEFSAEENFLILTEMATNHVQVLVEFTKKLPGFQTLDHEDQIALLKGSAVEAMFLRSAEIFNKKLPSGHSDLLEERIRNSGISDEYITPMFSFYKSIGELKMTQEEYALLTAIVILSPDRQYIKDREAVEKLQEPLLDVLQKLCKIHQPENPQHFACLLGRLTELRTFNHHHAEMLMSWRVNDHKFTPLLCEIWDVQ
Estrogen receptor beta (Homo sapiens), sequence (Q92731 whole entry, looked up, the tested form may be a part): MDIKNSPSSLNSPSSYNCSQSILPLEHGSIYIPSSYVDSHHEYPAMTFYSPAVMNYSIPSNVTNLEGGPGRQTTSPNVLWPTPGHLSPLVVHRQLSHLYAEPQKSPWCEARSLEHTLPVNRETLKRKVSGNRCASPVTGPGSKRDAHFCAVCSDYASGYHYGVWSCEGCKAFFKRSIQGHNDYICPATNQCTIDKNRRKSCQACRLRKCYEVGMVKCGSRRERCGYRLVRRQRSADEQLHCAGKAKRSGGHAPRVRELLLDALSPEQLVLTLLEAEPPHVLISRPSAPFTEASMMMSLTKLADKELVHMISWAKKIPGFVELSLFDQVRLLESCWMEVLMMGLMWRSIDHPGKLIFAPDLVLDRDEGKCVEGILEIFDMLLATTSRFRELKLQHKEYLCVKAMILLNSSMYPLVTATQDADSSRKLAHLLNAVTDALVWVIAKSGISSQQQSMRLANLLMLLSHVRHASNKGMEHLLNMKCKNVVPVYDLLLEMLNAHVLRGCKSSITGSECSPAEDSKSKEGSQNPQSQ
mouse Estrogen Receptor alpha (Era), Esr1 (gene 13982), sequence (P19785 whole entry, looked up): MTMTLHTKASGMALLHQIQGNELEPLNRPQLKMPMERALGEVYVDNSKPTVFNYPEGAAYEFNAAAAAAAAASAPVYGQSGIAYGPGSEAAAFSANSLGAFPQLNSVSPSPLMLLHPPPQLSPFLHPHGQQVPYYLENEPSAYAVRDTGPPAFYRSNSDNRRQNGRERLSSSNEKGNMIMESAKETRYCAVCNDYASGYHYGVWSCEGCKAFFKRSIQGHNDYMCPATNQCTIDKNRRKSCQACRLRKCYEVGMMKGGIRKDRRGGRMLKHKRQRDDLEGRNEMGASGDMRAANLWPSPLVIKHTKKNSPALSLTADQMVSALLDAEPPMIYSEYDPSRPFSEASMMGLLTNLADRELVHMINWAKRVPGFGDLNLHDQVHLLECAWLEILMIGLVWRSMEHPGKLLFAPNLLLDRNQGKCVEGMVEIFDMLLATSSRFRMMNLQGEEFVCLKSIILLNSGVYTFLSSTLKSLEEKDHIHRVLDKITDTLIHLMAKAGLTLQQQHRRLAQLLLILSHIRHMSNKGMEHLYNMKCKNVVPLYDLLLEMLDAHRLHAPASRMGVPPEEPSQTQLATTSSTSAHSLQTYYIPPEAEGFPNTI
human Dopamine Transporter (DAT), SLC6A3 (gene 6531), sequence (Q01959 whole entry, looked up): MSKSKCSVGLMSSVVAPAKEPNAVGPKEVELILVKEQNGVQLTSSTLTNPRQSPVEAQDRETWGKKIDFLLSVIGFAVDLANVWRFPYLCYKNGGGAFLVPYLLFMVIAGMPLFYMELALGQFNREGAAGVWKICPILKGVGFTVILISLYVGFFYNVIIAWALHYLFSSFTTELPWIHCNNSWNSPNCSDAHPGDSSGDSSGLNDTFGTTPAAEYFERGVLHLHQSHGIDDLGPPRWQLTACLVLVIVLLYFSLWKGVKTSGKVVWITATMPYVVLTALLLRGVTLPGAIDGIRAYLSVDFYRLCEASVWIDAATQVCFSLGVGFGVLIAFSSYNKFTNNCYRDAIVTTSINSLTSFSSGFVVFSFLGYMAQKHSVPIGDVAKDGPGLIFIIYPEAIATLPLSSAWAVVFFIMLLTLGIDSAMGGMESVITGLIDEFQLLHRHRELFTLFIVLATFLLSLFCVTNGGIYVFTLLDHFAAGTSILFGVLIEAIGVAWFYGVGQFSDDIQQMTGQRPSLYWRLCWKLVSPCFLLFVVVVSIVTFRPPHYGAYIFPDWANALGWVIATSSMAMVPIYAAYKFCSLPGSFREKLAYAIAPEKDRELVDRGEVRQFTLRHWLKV

Take `CCOC(OCC)C(=O)c1ccccc1`: the AC50 in [1] is 7 µM (active).
On to `CCCCCCc1ccc(N)cc1`, for which the concentration at half-maximal activity (AC50) in experiment [2] is 0.138 µM (active); in experiment [7], 17 µM (active); in [8], 6.61 µM (active). In addition, the outcome in [3], in [4], in [5] and in experiment [6] was inactive.
Regarding `Clc1ccc(Nc2nnc(Cc3ccncc3)c3ccccc23)cc1`, the values for the AC50 in experiment [9], in experiment [1] and in [11] were 6.66 µM (active), 0.987 µM (active) and 0.898 µM (active), respectively. The compound was classed as inactive in [10].
As for `CC(=O)Nc1ccc(O)cc1`, the compound was called inactive in experiment [3] and in experiment [4].
As for `CCCCCc1ccc(O)cc1`, the AC50 in experiment [9] was 10.5 µM (active); in [1], 6.09 µM (active); in [11], 14.6 µM (active).
For the compound `NS(=O)(=O)O`, in experiment [4], the call was inactive.
Consider `Cc1cc(Cc2cc(C)cc(C(C)(C)C)c2O)c(O)c(C(C)(C)C)c1`, for which the result in experiment [4], in experiment [5] and in experiment [6] was inactive.
Consider `OCC(CO)(CBr)CBr`, for which the outcome in [8] was inactive.
`NCc1cccc(CN)c1`: the AC50 in experiment [2] is 6.34 µM (active). In addition, the result in experiment [4], in experiment [5], in experiment [6] and in experiment [8] was inactive.
As to `Oc1cc2ccccc2cc1O`, in experiment [11], the compound was called inactive.
As to `CC(C)(C)c1ccc(O)c(O)c1`, the AC50 is 45.5 µM (active) in [9] and 18.4 µM (active) in experiment [11]. Also, the outcome in experiment [11] was inactive.
In the case of `c1ccc2c(c1)CCC2`, in experiment [11], the result was inactive.
In the case of `O=S(=O)(O)c1ccccc1`, the result in experiment [4], in experiment [7] and in experiment [8] was inactive.
For the compound `CC(O)COc1ccccc1` (configuration not stated), the result in experiment [12], in experiment [11], in experiment [3] and in [4] was inactive.
For `Nc1cc(Cl)c(-c2cc(Cl)c(N)cc2Cl)cc1Cl`, the AC50 in [2] is 0.389 µM (active).
On to `CCCCN(C)C`, for which the compound was classed as inactive in experiment [1].
On to `Cc1cc(C(C)(C)C)c(O)c(C(C)(C)C)c1`, for which the compound was classed as inactive in experiment [4]. Besides, the AC50 is 11.3 µM (active) in experiment [7] and 11.4 µM (active) in experiment [8].
With `CCCCCCOC(=O)c1ccc(O)cc1`, the AC50 in experiment [2] is 3.82 µM (active).
As for `CCc1ccccc1O`, the outcome in [4], in experiment [5], in experiment [6] and in experiment [7] was inactive.
For `CCCCCCC(C)(C)C(=O)O`, the call in [3], in experiment [4], in [5], in experiment [6], in [7] and in [8] was inactive.
For `O=C(c1ccccc1)c1ccccc1`, the outcome in experiment [9], in [1], in experiment [3] and in experiment [7] was inactive.
Turning to `Clc1ccc2c(Cl)ccnc2c1`, the AC50 in experiment [11] is 25 µM (active).
For `CCCCCCCCCCCCCCC`, the compound was called inactive in experiment [11] and in experiment [4].
